# From PubChem BioAssay
# UCHL1 inh = inhibitors of human UCHL1 deubiquitinase; Ubiquitin carboxyl-terminal hydrolase isozyme L1 (Homo sapiens), P09936; purified UCHL1, Ub-rhodamine cleavage fluorescence; inhibition, % at 20 µM; 47,000 compounds, 0.2% hits
# USP10 block = inhibitors of human USP10 deubiquitinase; purified USP10, Ub-rhodamine fluorescence, 60 min; inhibition, % at 20 µM; 47,000 compounds, 1.1% hits; AID 1645856, 2021
# USP8 inh = inhibitors of human USP8 deubiquitinase; Ubiquitin carboxyl-terminal hydrolase 8 (Homo sapiens), P40818; purified USP8, Ub-rhodamine cleavage fluorescence, 30 min; inhibition, % at 20 µM; 47,000 compounds, 4.2% hits; AID 1645853, 2021
# Target sequence (P40818 whole entry, looked up): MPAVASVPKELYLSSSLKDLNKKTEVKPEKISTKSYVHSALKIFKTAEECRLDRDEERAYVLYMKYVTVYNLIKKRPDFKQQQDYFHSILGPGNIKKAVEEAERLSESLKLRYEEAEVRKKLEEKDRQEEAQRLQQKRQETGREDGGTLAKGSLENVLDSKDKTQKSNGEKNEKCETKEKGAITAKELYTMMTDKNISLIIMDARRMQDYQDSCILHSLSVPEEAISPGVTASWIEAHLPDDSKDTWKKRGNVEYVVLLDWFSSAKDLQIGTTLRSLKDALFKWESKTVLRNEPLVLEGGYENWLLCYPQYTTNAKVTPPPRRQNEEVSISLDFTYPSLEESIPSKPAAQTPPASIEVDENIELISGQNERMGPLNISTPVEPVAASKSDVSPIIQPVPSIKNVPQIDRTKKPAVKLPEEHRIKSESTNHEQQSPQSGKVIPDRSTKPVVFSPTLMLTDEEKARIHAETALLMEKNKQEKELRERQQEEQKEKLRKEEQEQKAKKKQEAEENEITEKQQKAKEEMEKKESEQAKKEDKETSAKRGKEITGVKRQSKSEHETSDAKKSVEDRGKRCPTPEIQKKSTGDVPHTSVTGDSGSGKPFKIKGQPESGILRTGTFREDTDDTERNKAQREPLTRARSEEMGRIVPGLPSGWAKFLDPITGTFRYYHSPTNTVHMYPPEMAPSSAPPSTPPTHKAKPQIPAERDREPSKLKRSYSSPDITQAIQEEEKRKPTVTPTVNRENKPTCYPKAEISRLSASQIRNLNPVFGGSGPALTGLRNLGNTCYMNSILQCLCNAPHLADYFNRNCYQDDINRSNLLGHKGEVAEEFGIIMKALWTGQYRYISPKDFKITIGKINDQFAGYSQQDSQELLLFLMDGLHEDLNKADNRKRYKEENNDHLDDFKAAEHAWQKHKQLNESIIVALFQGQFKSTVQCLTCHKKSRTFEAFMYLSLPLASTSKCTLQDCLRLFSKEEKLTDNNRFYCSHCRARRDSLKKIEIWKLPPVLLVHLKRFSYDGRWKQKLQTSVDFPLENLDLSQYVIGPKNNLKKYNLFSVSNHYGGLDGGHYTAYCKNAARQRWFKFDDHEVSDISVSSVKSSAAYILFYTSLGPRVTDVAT
# USP7 block = inhibitors of human USP7 deubiquitinase | Ubiquitin carboxyl-terminal hydrolase 7 (Homo sapiens), Q93009 | purified USP7, Ub-rhodamine cleavage fluorescence | inhibition, % at 20 µM | 47,000 compounds, 0.3% hits
# Starred values were filed as active, the others as inactive. Hits are enriched below; roughly 4.6% of the tested compounds scored in any of these assays. No stated cut-off is given here; in the data, active means inhibition above about 30%; inactive means the rest.
SMILES,UCHL1 inh,USP10 block,USP8 inh,USP7 block
COc1ccc(C(=O)Nc2nc3n(n2)C(c2ccccc2)CC(=O)N3)cc1 (configuration not stated),3,17,76*,8
O=C(Cn1cc(-c2ccccc2)oc1=O)NCc1ccc(Cl)cc1,1,-2,31*,-1
Cc1ccccc1C(=O)Nc1ccc(C)c(N2CCCC2=O)c1,0,-1,9,-1
COc1ccccc1-n1cnnc1CN1CCN(C(=O)c2cccn2C)CC1,-1,-1,9,5
O=C(Nc1nc2ccccc2s1)C1CC(=O)N(c2ccccc2)C1 (configuration not stated),1,4,-6,-167
COc1ccc(-c2cc3nc([C@H](C)NC(=O)Cc4cccc(F)c4)nn3cn2)cc1,38*,29,9,52*
O=C(Nc1cccnc1)c1cn(Cc2ccc(F)cc2)cc2c(=O)n(-c3ccccc3)nc1-2,1,3,-12,3
Cc1ccc(CN2CC[C@@H]3[C@H]2C(=O)NC[C@H](CCC(=O)N2CCN(c4ccccn4)CC2)N3C)cc1,0,-3,8,-5
CCOc1ccc2c(c1)c(=O)c(C(=O)c1ccccc1)cn2CC(=O)Nc1ccc(Cl)cc1,6,47*,93*,30
O=C(CCn1c(=O)c2ccccc2n(Cc2ccc(F)cc2Cl)c1=O)NCc1ccco1,4,40*,48*,-8
CCC(Cc1ccccc1)NC(=O)c1nnc(Cc2ccccc2Cl)o1 (configuration not stated),4,2,12,4
CCOc1ccc(CC(=O)Nc2c(C)nc3c(C)cccn3c2=O)cc1,1,6,7,5
COc1ccc(C(=O)N2CCC(Nc3cccnc3)C2)c(OC)n1 (configuration not stated),-4,-5,62*,-12
O=C(CSc1nc(-c2ccccc2)c2ccccc2n1)NCc1ccc2c(c1)OCO2,-3,17,55*,2
O=C(NCc1ccccc1)NCc1nnnn1-c1ccccc1,0,1,-2,-2
CC1=C(C(=O)c2ccc(Cl)cc2)C(c2ccc(C(C)C)cc2)NC(=O)N1 (configuration not stated),-2,-5,73*,-36
O=C(Nc1ccc(Cn2cnc(-c3nc(-c4ccccc4)no3)c2)cc1)c1ccccc1F,11,21,47*,16
CCOC(=O)N1CCN(C(=O)c2cn(CC)c3ccc(S(=O)(=O)N4CCc5ccccc5C4)cc3c2=O)CC1,1,0,46*,0
Cc1cccc(-c2noc(-c3c(O)c4cnn(Cc5ccccc5)c4[nH]c3=O)n2)c1,-3,1,-7,1
O=C(Cn1nc2c3c4c(sc3ncn2c1=O)CCCCC4)Nc1ccc(Cl)cc1F,6,15,92*,22
COc1cc(/C=C2\Oc3cc(OCC=C(C)C)ccc3C2=O)cc(OC)c1OC,-6,-4,-3,-3
Nc1ncnc2c1ncn2[C@@H]1O[C@H](CO)C[C@@H]1O,16,28,17,30*
COCC(=O)N1CCN2C[C@H]1C(=O)NC[C@H]1O[C@@H](CC(=O)N[C@H]3C[C@@H](C2=O)N(Cc2ccc(Cl)c(F)c2)C3)[C@H](O)[C@@H]1O,-2,-3,-9,-17
COc1cc(NC(=O)Cn2nc(-c3ccc(F)cc3)ccc2=O)ccc1-n1cnnn1,11,51*,39*,17
NS(=O)(=O)c1ccc(CCNC(=O)Cc2cc(-c3ccc(F)cc3F)on2)cc1,-2,-4,40*,-2
SMILES,UCHL1 inh,USP10 block,USP8 inh,USP7 block
CN1[C@@H](CCC(=O)N2CCCC2)CNC(=O)[C@@H]2[C@H]1CCN2Cc1csnn1,2,1,1,3
O=C(Nc1ccc(OCc2ccccc2)cc1)NC1Cc2ccccc2C1,-3,5,8,5
COc1ccc(-n2ccc(=O)c(-c3nc(-c4ccccc4C)no3)n2)cc1,3,5,34*,15
O=C(Cn1cnc2cc3c(cc21)OCCCO3)N1CCCc2ccccc21,-9,-4,37*,-10
O=[N+]([O-])c1cccc(-c2csc(-c3ccc4c(c3)OCO4)n2)c1,3,-1,31*,5
O=C(CSc1nc2ccccc2[nH]1)c1ccccc1F,0,1,-1,-2
O=C(NCc1ccccc1)C(c1ccc(F)cc1)N(C(=O)CCN1CCc2ccccc21)c1ccc2c(c1)OCO2 (configuration not stated),-11,-3,40*,7
Brc1ccc(Nc2nc(-c3ccccn3)nc3ccccc23)cc1,4,20,93*,16
